This is an account of results in PubChem BioAssay (NCI).

Molecules are shown by their SMILES. Where “and” joins values, the source holds several entries; their conditions need not be identical. Identical values can stand only once. About 83,000 compounds went through this panel and 20% of them were active in at least one assay; those are over-represented in the sample as a whole.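 Interpretation: 100, growth as untreated; towards 0, rising growth inhibition; 0, no net growth; 0 to -100, cell death. Compounds scoring below 10 were considered active.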 Calls of active or inactive are those of the source.

What all share (assay): NCI-60 one-dose screen, 48 h (100 = growth as untreated, 0 = no growth, -100 = all killed)
One test deals with NCI-H226 lung. As to conditions: 10 µM unless noted.
The subject of another test is HOP-62 NSCLC. Particulars: 10 µM unless noted.
The next test concerns NCI-H522 lung. Particulars: 10 µM.
The subject of another test is A549/ATCC NSCLC. Particulars: 10 µM unless noted.
For a further test, the system named is 786-0 renal. Particulars: 10 µM unless noted.
The next test has as its system NCI-H322M lung. As to conditions: 10 µM unless noted.
A further test concerns HOP-92 NSCLC. As to conditions: 10 µM.
Another test concerns NCI-H460 lung. Particulars: 10 µM unless noted.
In another test the test system is COLO 205 colon. As to conditions: 10 µM unless noted.

Consider `N#CC(C#N)N=Nc1cc(Cl)ccc1Cl`, for which the growth in the test with NCI-H226 lung is 104% (inactive); in the test with HOP-62 NSCLC it was 104% (inactive); in the test on NCI-H522 lung, 89.8% (inactive); in the test with A549/ATCC NSCLC, 98.4% (inactive); in the test on 786-0 renal, 102% (inactive).

On to `CCCCNc1ccc(Nc2ccccc2)cc1`, for which the growth was 73.3% (inactive) with NCI-H226 lung; 98.3% (inactive) with NCI-H322M lung; 106% (inactive) in the test on HOP-62 NSCLC; 63.7% (inactive) with HOP-92 NSCLC; 31.2% (inactive) in the test on NCI-H522 lung; 70.1% (inactive) in the test with A549/ATCC NSCLC. Also, the growth in the test on 786-0 renal was 92.9% (inactive).

As to `NC(Cc1c[nH]c2ccccc12)C(=O)O` (centres undefined), the growth with NCI-H226 lung is 90.6% (inactive) and 103% (inactive); in the test with NCI-H322M lung it was 98.8% (inactive) and 111% (inactive); in the test with HOP-62 NSCLC, 64.3% (inactive) and 96.3% (inactive); in the test with HOP-92 NSCLC, 75.5% (inactive); with NCI-H522 lung, 86% (inactive) and 93.1% (inactive); in the test on A549/ATCC NSCLC, 113% (inactive) and 97.8% (inactive). Further, the growth with 786-0 renal was 69.5% (inactive) and 99.7% (inactive).

For `O=C(/C=C/c1ccccc1)c1ccccc1`, the growth with NCI-H226 lung was 126% (inactive); in the test with NCI-H322M lung it was 115% (inactive); with HOP-62 NSCLC, 94.9% (inactive); in the test on NCI-H460 lung, 93.1% (inactive); in the test on NCI-H522 lung it was 84.8% (inactive); in the test with A549/ATCC NSCLC, 96.3% (inactive). Besides, the figures for the growth with 786-0 renal and in the test with COLO 205 colon were 86.9% (inactive) and 114% (inactive), respectively.

Consider `C#CCOC(=O)Nc1ccccc1`, for which the growth in the test with NCI-H226 lung was 108% (inactive); with NCI-H322M lung it was 106% (inactive); with HOP-62 NSCLC, 113% (inactive); with NCI-H460 lung, 103% (inactive); with HOP-92 NSCLC, 102% (inactive); with NCI-H522 lung it was 101% (inactive). Moreover, the results for the growth in the test with A549/ATCC NSCLC and in the test on 786-0 renal were 97.4% (inactive) and 94.7% (inactive), respectively.

As to `OC1COC(OCc2ccccc2)C(O)C1O` (centres undefined), the growth is 98.1% (inactive) in the test on NCI-H226 lung; 90.6% (inactive) with NCI-H322M lung; 101% (inactive) in the test with HOP-62 NSCLC; 105% (inactive) in the test with 786-0 renal; 115% (inactive) in the test on COLO 205 colon.

Turning to `CC1(C)COC(=S)N1`, the growth is 94.5% (inactive) with NCI-H226 lung; 101% (inactive) in the test with NCI-H322M lung; 99.8% (inactive) with HOP-62 NSCLC; 113% (inactive) in the test with NCI-H460 lung; 85.2% (inactive) in the test on NCI-H522 lung; 104% (inactive) with A549/ATCC NSCLC. Besides, the growth in the test with 786-0 renal is 99.7% (inactive).

As to `CC1CCC(C(C)C)C(NNC(N)=O)C1` (centres undefined), the growth with NCI-H226 lung was 102% (inactive); in the test with NCI-H322M lung, 102% (inactive); with HOP-62 NSCLC it was 100% (inactive); in the test on HOP-92 NSCLC, 91.5% (inactive); in the test on NCI-H522 lung it was 94.9% (inactive); in the test on A549/ATCC NSCLC, 89.7% (inactive). Besides, the growth is 106% (inactive) in the test with 786-0 renal and 110% (inactive) in the test with COLO 205 colon.

In the case of `CC(C)NC(=O)N/C=C(\C#N)C(N)=O`, the growth in the test with NCI-H226 lung was 97.5% (inactive); in the test with NCI-H322M lung, 99.5% (inactive); in the test on HOP-62 NSCLC, 88.2% (inactive); in the test on NCI-H460 lung, 91.1% (inactive); with HOP-92 NSCLC, 96.6% (inactive); with NCI-H522 lung, 87.2% (inactive). Besides, the growth was 111% (inactive) in the test with A549/ATCC NSCLC, 99% (inactive) in the test on 786-0 renal and 103% (inactive) in the test on COLO 205 colon.

As for `O=C1CSC2=NCCN12`, the growth was 102% (inactive) and 85.5% (inactive) in the test with NCI-H226 lung; 102% (inactive) and 94.5% (inactive) with NCI-H322M lung; 90.9% (inactive) and 95.9% (inactive) in the test on HOP-62 NSCLC; 112% (inactive) and -2.23% (active) with HOP-92 NSCLC; 59.3% (inactive) and 99.1% (inactive) in the test with NCI-H522 lung; 92.9% (inactive) and 113% (inactive) in the test with A549/ATCC NSCLC. Besides, the growth in the test with 786-0 renal is 80.7% (inactive) and 61.7% (inactive); in the test with COLO 205 colon it was 104% (inactive) and 127% (inactive).

Take `CC1CCC2(C(=O)O)CCC3(C)C(=CCC4C5(C)CCC(O)C(C)(C)C5CCC43C)C2C1C` (centres undefined): the growth with NCI-H226 lung is 67.9% (inactive) and 98% (inactive); in the test with NCI-H322M lung, 67.3% (inactive) and 92.7% (inactive); in the test with HOP-62 NSCLC it was 5.46% (active) and 102% (inactive); in the test with NCI-H460 lung, 44.5% (inactive) and 89.9% (inactive); in the test with HOP-92 NSCLC it was 42.5% (inactive) and 65.8% (inactive); in the test with NCI-H522 lung, 31.1% (inactive) and 84.1% (inactive). Moreover, the growth in the test on A549/ATCC NSCLC was 24% (inactive) and 75.4% (inactive); in the test on 786-0 renal, -31.3% (active) and 76.1% (inactive).

Consider `CCCCCCCCCCCCCCCCC(C(=O)O)C(O)(CC(=O)O)C(=O)O` (centres undefined), for which the growth is 107% (inactive) and -23.4% (active) in the test with NCI-H226 lung; 120% (inactive) and 20% (inactive) in the test with NCI-H322M lung; 102% (inactive) and -2.31% (active) in the test with HOP-62 NSCLC; 112% (inactive) and -1.67% (active) with HOP-92 NSCLC; 90% (inactive) and -32.5% (active) with NCI-H522 lung; 106% (inactive) and 12.6% (inactive) with A549/ATCC NSCLC. In addition, the growth with 786-0 renal was 99.7% (inactive) and 0.749% (active); with COLO 205 colon it was 114% (inactive) and -53.4% (active).

In the case of `CC(C)(O)C(=O)O`, the growth is 102% (inactive) with NCI-H226 lung; 98.6% (inactive) in the test on NCI-H322M lung; 99.9% (inactive) in the test with HOP-62 NSCLC; 103% (inactive) with NCI-H460 lung; 91.7% (inactive) in the test on HOP-92 NSCLC; 103% (inactive) with NCI-H522 lung. The growth was 102% (inactive) in the test on A549/ATCC NSCLC and 95.4% (inactive) in the test on 786-0 renal.

As for `Cl`, the growth was 105% (inactive) in the test on NCI-H226 lung, 103% (inactive) in the test on A549/ATCC NSCLC and 104% (inactive) in the test on 786-0 renal.
